Screens (PubChem)
Rows were chosen to be rich in hits. Some 8% of all compounds tested hit in one or more screens of this group.
HCMV inh: blocks human cytomegalovirus replication; HFF cells, HCMV-luciferase reporter, 72 h; stronger effect = lower value; activity change, negative = inhibition, % at 57.5 µM; actives 4.5% (n = 410,000); in the data active = activity change below about -60%; inconclusive = no clear call, values can overlap the other calls; inactive = above about -39%; also: % is scaled to controls: 0 for no effect and ±100 for the full control effect
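Cell-based, HFFs, 1000 cells/well, 16 h 37C; cpds in DMSO + HCMV-luc, MOI 1 PFU/cell; 72 h 37C; OneGlo luminescence after 5 min RT; norm. to buffer vs Salinomycin 10uM.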
MARV entry inh: blocks Marburg virus binding to or entry into cells | Marburg virus pseudotyped entry inhibition, cell reporter | Potency, µM (doses to about 37.8 µM), inactives show at the highest dose activity change, negative = inhibition, hits mostly inhibitors | actives 1.8% (n = 300,000) | AID 540276; calls by dose curve; tested in HEK293 cells; also: potency is read from the fitted curve at half-maximal effect; % is scaled to controls: 0 for no effect and ±100 for the full control effect
SARS PLP yeast: SARS-CoV PLP inhibition in yeast; S. cerevisiae expressing SARS-CoV PLpro, growth rescue; Potency, µM (top dose mostly 32.9 µM), inactives show at the top dose activity, positive = growth rescue, hits mostly activators; actives 0.19% (n = 330,000); AID 485353; calls by dose curve; also: potency is read from the fitted curve at half-maximal effect; 0% is about no effect; nearly all actives have a fitted effect of over 55% in size
FMDV antiviral: blocks foot and mouth disease virus; Potency, µM (titrated, usually from 57.9 µM), without a hit: at the top dose activity change, negative = inhibition, actives largely listed as inhibitors; FMDV antiviral cell-based qHTS; actives 1.2% (n = 410,000); AID 1159524; calls by dose curve; tested in HEK293T cells; also: read-out not given here; potency is read from the fitted curve at half-maximal effect; % is scaled to controls: 0 for no effect and ±100 for the full control effect; nearly all actives have a fitted effect of over 45% in size
HCV inhibitor: inhibitors of hepatitis C virus infection; Huh7.5.1 HCVcc-Cre infection, luciferase reporter, 44 h; Potency, µM (highest dose often 41.8 µM), without a hit: top-dose activity change, negative = inhibition, usual class: inhibitors; actives 3.4% (n = 340,000); active = well fitted inhibition curve with a large enough effect; inconclusive = small, poorly fitted or top-dose-only effect, or another doubt; inactive = no such curve, though single readings can be large or run the other way; also: potency is read from the fitted curve at half-maximal effect; % is scaled to controls: 0 for no effect and ±100 for the full control effect
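HCVcc-Cre virus at an moi near 0.5 was added right after compound to cells cultured 4 h from seeding (1,000 cells/well). Luciferase activity was determined 44 h later, 15 min after substrate addition at RT.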
LASV entry inh: blocks Lassa virus binding to or entry into cells; actives 1.2% (n = 300,000); Potency, µM (titrated, usually from 37.9 µM), inactives show at the highest dose activity change, negative = inhibition, most hits filed as inhibitors; AID 540256; Lassa virus pseudotype entry inhibition, cell reporter; calls by dose curve; tested in HEK293 cells; also: potency is read from the fitted curve at half-maximal effect; % is scaled to controls: 0 for no effect and ±100 for the full control effect; nearly all actives have a fitted effect of over 50% in size
The depositor's hits bear a star; ? = inconclusive; . = no result shown; ! = not confirmed by another sample; [ ] = remark or other dose.

SMILES	HCMV inh	MARV entry inh	SARS PLP yeast	FMDV antiviral	HCV inhibitor	LASV entry inh
CCSC1=C(C#N)[C@@H](c2cccs2)C(C(=O)OC)=C(C)N1	.	26%	.	.	.	.
Cc1ccc2[nH]c(C(=O)N/N=C/c3ccccc3O)c(C)c2c1	-100*	.	1%	82%	3.5µM*	.
Cc1ccc2nc(SCCC#N)nc(C)c2c1	-36	?	-6%	-1%	10µM*	1%
O=c1c(-c2ccc(F)cc2)nc2cnc(Nc3ccccc3)nc2n1C[C@H]1CCCO1	.	.	.	-2%	.	.
COc1ccccc1NS(=O)(=O)c1cc(NC(=O)CCC2CCCC2)ccc1N1CCOCC1	-104*	.	0%	26%	10%	.
O=C(NC(=O)c1csnn1)Nc1ccccc1Cl	-83*	.	-8%	22%	8%	.
CCC(=C(c1ccc(OC)cc1)c1ccc(OC)cc1)c1cn(CC(O)CN2CCN(C)CC2)c2ccccc12 (stereo unspecified)	-22	?	-39%	-21%	11µM*	-18%
CCCCOC(=O)c1ccc(NC(=O)c2sc3nc(C)cc(C)c3c2N)cc1	-29	?	.	?	.	?
N=c1c2c(-c3ccccc3)c(-c3ccccc3)n(Cc3ccco3)c2ncn1CCCN1CCOCC1	-98*	7.1µM*	0%	-14%	7.1µM*	-8%
Cc1cccc(-c2noc(CN(C(=O)c3c(-c4ccccc4Cl)noc3C)C(C)C)n2)c1	17	-2%	-8%	-14%	10µM*	.
O=C(COc1ccc(Br)cc1)NCCCNC(=O)c1cnccn1	21	-4%[46.1 µM]	-1%	-4%	-5%	-12%[46.1 µM]
CCOC(=O)C(CC)(CC)C(=O)/C=C/c1ccc(Br)cc1	-106*	3%	-13%	?	?	-10%
O=C(CCl)N1CCN(S(=O)(=O)c2ccc3ccccc3c2)CC1	-98*	?	8%	25µM*	?	?
O=C(Cn1nc(CNc2ccc(Cl)cc2)[n+]2c1CCCCC2)c1ccccc1	?	12%	12%	-4%	13%	0%
CNC(=O)c1cc(C(=O)c2ccccc2C(F)(F)F)c[nH]1	-25	6%[46.1 µM]	0%	-23%	-9%	4%[46.1 µM]
Cc1ccccc1C(O)c1nnc(Nc2ccc(Oc3ccccc3)cc2)s1 (stereo unspecified)	-2	.	.	.	.	.
O=C(Cn1nc(-c2ccccc2Cl)ccc1=O)Nc1ccc(Br)cc1	-23	1%[46.1 µM]	-3%	-1%	9%	7%
COC(=O)C(C)(N)Cc1ccc(O)cc1 (stereo unspecified)	-18	2.8µM*!	.	-17%	?	?
CC1=CC[C@@H](COc2ccccc2)O[C@@]2(C1)C(=O)N(Cc1ccc(F)cc1)c1ccccc12	.	-2%[14.2 µM]	.	.	.	.
C=CCNC(=O)CC(=O)N/N=C/c1ccc(C(=O)OC)cc1	-67*	0%[46.1 µM]	-2%	-23%	5%	7%
COc1ccc(/C=N/NC(=O)c2ccc(NC(C)=O)cc2)cc1COc1ccc(F)cc1F	-24	.	-6%	?	-16%	.
COc1ccc(CNC(=O)c2sc3nc4n(c(=O)c3c2C)CCCC4)cc1	-13	.	.	12%	.	-2%[46.1 µM]
Cc1c(C(=O)OCCOC(C)C)[nH]c2c1C(=O)CC(c1ccco1)C2 (stereo unspecified)	.	?	-14%	0%	?	?
COc1ccc(C(CNC(=O)c2cccc(Br)c2)N2CCCC2)cc1 (stereo unspecified)	-8	12µM*	0%	-1%	?	?
COc1cccc2sc(N(CCCN(C)C)C(=O)c3ccc(S(=O)(=O)N4CCCc5ccccc54)cc3)nc12	-71*	.	-7%	?	14µM*	.
O=C(NCC1CCCCN1)c1cc(OCC(F)(F)F)ccc1OCC(F)(F)F (stereo unspecified)	0	?	8%	0%	10µM*	?
COc1ccc(C(=O)CC(=O)Nc2ccc([N+](=O)[O-])cc2)cc1	?	.	-5%	-12%	11µM*	.
